KDM5B inh: inhibitors of human KDM5B histone demethylase | Q9UGL1 | Potency, µM (series often up to 57.7 µM), actives largely listed as inhibitors | 2.6% of 220,000 active | KDM5B demethylase, FDH-coupled NADH fluorescence (FDH is formaldehyde dehydrogenase) | AID 1347165; further: nearly all actives have a fitted effect of over 70% in size
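Inhibition is measured as reduced NADH fluorescence generation from FDH coupling to formaldehyde release. Truncated KDM5BΔAP at 200 nM final acts on H3K4me3 peptide (12.5 µM in substrate mix) in pH 7.5 HEPES buffer with Tween-20, 30 min, room temperature.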
SNCA viab count: counter-screen for SNCA expression inhibitors: cell viability; HEK-293-SNCA-luc viability, GF-AFC fluorescence, 24 h; Potency, µM (top dose mostly 57.1 µM), most hits filed as cytotoxic; 0.12% of 150,000 active; AID 1671193; further: nearly all actives have a fitted effect of over 30% in size
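Cytotoxicity counterscreen: after 24 h compound treatment of genome-edited SNCA-luciferase HEK-293 cells, live-cell protease substrate GF-AFC read by fluorescence after 30 min; activity scaled between DMSO (0%) and medium-only (-100%), curves Hill-fitted.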
IP6K1 inh: blocks human inositol hexakisphosphate kinase 1; activity change, % (series mostly up to about 58 µM); IP6K1 kinase, ADP-Glo luminescence, 2 h; stronger effect = lower value; 0.81% of 140,000 active; AID 1645851; in the data active means activity change below about -25%
Target sequence (Q92551 whole entry, looked up): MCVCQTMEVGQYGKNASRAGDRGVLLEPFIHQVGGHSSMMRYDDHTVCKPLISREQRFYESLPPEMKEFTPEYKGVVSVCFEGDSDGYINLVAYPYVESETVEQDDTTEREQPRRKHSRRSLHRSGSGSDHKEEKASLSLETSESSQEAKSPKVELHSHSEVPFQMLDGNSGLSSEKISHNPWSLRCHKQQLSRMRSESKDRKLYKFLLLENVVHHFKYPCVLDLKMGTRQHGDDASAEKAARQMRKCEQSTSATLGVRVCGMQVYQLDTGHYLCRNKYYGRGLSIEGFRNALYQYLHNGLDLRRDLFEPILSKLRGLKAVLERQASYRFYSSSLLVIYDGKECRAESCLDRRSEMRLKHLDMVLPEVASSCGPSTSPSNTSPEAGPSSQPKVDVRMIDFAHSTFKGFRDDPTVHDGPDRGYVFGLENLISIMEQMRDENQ
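ADP-Glo luminescence measures ADP made by human IP6K1 during a 2 h RT reaction with ATP/IP6 (mix at 1.3 mM/130 uM); top library doses 57.5 and 19.1 uM final.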
SNCA expr inhib: inhibitors of alpha-synuclein (SNCA) gene expression | HEK-293 SNCA-luciferase knock-in, luminescence, 24 h | Potency, µM (series often up to 57.2 µM), usual class: inhibitors | 0.17% of 140,000 active | AID 1671194; further: nearly all actives have a fitted effect of over 45% in size
Large screens that a line does not name were inactive. Rows were chosen to be rich in hits. Some 2.8% of all compounds tested hit in one or more screens of this group. Unless noted, the call rests on the fitted dose curve; in most records, active means well fitted curve in the direction sought with a large enough effect; inconclusive means small, poorly fitted or top-dose-only effect, or another doubt; inactive means no such curve, though single readings can be large; an effect the other way counts as inactive or inconclusive.

O=C(c1ccoc1)N1CCC(N2C(=O)C3(CCCCC3)C2c2ccncc2)CC1 (configuration not stated)	none
CN(C)C[C@@H]1CN(Cc2cccnc2)C[C@H]1NC(=O)c1cc2ccccc2[nH]1	KDM5B inh 28.2µM
Cc1ccccc1-c1noc(-c2ccc(NC(C)c3cnn(C)c3)nc2)n1 (configuration not stated)	KDM5B inh 28.2µM, SNCA viab count inconclusive, SNCA expr inhib inconclusive
Cc1nc2c(C(=O)O)cnn2c(C)c1Cc1ccccc1	KDM5B inh inconclusive
Cc1cccc(C)c1NC(=O)Cn1c(=O)n(Cc2ccc(C(=O)NCc3ccco3)cc2)c(=O)c2sccc21	SNCA expr inhib inconclusive
O=C(CCSc1nnc(NC2CC2)s1)Nc1ccc(Cl)cc1F	none (no result: SNCA viab count, IP6K1 inh, SNCA expr inhib)
CC(C)(C)c1ccc(C(=O)NCCOc2ccccc2F)cc1	none (no result: SNCA viab count, IP6K1 inh, SNCA expr inhib)
Cc1ccc(NC(=O)N2CCc3c(c4cc(F)ccc4n3C)C2)cc1	KDM5B inh 14µM, SNCA viab count inconclusive
O=c1c(-c2cccs2)nc2cnc(N3CCNCC3)nc2n1Cc1cccs1	SNCA viab count inconclusive, SNCA expr inhib 17.8µM (no result: KDM5B inh, IP6K1 inh)
CC1(CNc2ccccc2)COc2ccc(C(=O)NCCN3CCOCC3)cc2N1 (configuration not stated)	none
COc1ccc(-c2ccc3nc(-c4cccc(Cl)c4)oc3c2)c(OC)c1OC	KDM5B inh 7.9µM
O=C(CCS(=O)(=O)c1nc(-c2cccs2)cc(C(F)(F)F)n1)Nc1ccc(OC(F)(F)F)cc1	IP6K1 inh -58
Cn1nc(-c2nncn2CC2CC2)c2c1CCN(C(=O)c1cn[nH]c1-c1ccccc1)C2	none
CC1(C(=O)Nc2ccccc2)CN(Cc2ccccc2)Cc2ccc(N3CCOCC3)nc21 (configuration not stated)	KDM5B inh 13µM, SNCA expr inhib inconclusive
COc1cc(F)ccc1-c1nc(N2CCOCC2)cc2c1CN(CC1CC1)C2=O	KDM5B inh 35µM
O=C(NC1CC(c2nnc(CO)n2C2CC2)C1)c1ccc(F)cc1Cl (configuration not stated)	none
COc1ccc2[nH]c3c(c2c1)CCNC31CCN(C(=O)c2cccnc2C)CC1	KDM5B inh inconclusive, SNCA expr inhib 20µM
CCSc1ncc(Cl)c(C(=O)Nc2nnc(CC)s2)n1	none
O=C(Nc1ccc(F)c(F)c1)c1cc2n(n1)CC(c1ccc(Cl)cc1)OC2 (configuration not stated)	none
O=C1c2cc(N3CCOCC3)nc(-c3ccc(CO)cc3)c2CN1Cc1ccccc1	none
COCc1nc2nccc(-c3ccc4c(c3)CC(C)O4)n2n1 (configuration not stated)	KDM5B inh 28µM
COc1ccccc1Nc1nnc(SCC(=O)NC2CC2)s1	none (no result: SNCA viab count, IP6K1 inh, SNCA expr inhib)
Cc1nc2cc(N3CCCC(C(=O)NCc4ccc(N(C)C)cc4)C3)cnc2nc1C (configuration not stated)	none
O=S(=O)(NCC1Cn2cccc2CN1Cc1cccnc1)c1ccc(F)cc1 (configuration not stated)	KDM5B inh 28.2µM
Cc1cn2nc(C(=O)NCc3ccc(C(F)(F)F)cc3)cc2c(N2CCCC2)n1	KDM5B inh 28µM
O=C(c1ccncc1)N1CCCN(Cc2cccnc2)c2ccccc21	none
CC(=O)Nc1cccc(-c2cc3c(ccn3C)c(C(=O)NCc3c(C)cc(C)[nH]c3=O)n2)c1	KDM5B inh 14µM
COc1ccc(Cc2nc3nccc(-c4ccc(OC)c(OC)c4)n3n2)cc1	KDM5B inh 20µM
Cc1ccc(NC(=O)c2cc3n(n2)CC(c2ccc(Cl)cc2)OC3)cc1F (configuration not stated)	KDM5B inh 28µM
O=C(Nc1cnc(-c2ccc(Cl)cc2)nc1)c1cccc(F)c1	none
Cc1noc(C)c1-c1cnc(Nc2ccc(Cl)cn2)c2c1CCO2	KDM5B inh 28µM
COCCNC(=O)c1ccc(-c2ncc3cnc(-c4cccc(F)c4)cn23)cc1	KDM5B inh 35µM
CC1(C(=O)Nc2ccc(F)cc2)CN(Cc2ccccc2)Cc2ccc(N3CCOCC3)nc21 (configuration not stated)	KDM5B inh 32µM, SNCA expr inhib inconclusive
COc1ccccc1N1CCCc2ncc(C(=O)NCCc3ccccc3)cc21	KDM5B inh inconclusive
CC(Cc1ccncc1)Nc1nccc(-c2cnn(-c3ccccc3F)c2)n1 (configuration not stated)	KDM5B inh 28.2µM
COc1ccccc1-c1cc2[nH]ccc2c(C(=O)NCc2c(C)cc(C)[nH]c2=O)n1	none
CSc1ccc(NC(=O)c2cc3c(N4CCSCC4)nc(C)cn3n2)cc1	none
O=C(Cc1cccc(Cl)c1)NC1CCN(c2cc(-c3cccs3)[nH]n2)C1 (configuration not stated)	KDM5B inh 4µM
CCc1nc2nccc(-c3ccc(OC)cc3)n2n1	KDM5B inh 22µM, SNCA expr inhib inconclusive
Cc1noc2c(-c3cccnc3NCc3cccnc3)cc(-c3ccccc3)nc12	KDM5B inh inconclusive
Cc1ccc(C)c(CN2CCC(CNC(=O)Cn3ncc4c([nH]c5ccccc54)c3=O)CC2)c1	KDM5B inh inconclusive
COc1cccc(C(=O)N(Cc2cccc(F)c2)C2CCS(=O)(=O)C2)c1 (configuration not stated)	none
CN(C)CC1(O)CCCN(Cc2ccc(-c3ccc(Cl)cc3)o2)C1 (configuration not stated)	KDM5B inh inconclusive
CN(C)c1nc(OC(C(F)(F)F)C(F)(F)F)nc(N2CCOCC2)n1	none (no result: SNCA viab count, IP6K1 inh, SNCA expr inhib)
Cc1ccc(S(=O)(=O)CCC(=O)OCc2cc(=O)oc3cc(C)c(C)cc23)cc1	none (no result: SNCA viab count, IP6K1 inh, SNCA expr inhib)
COc1ccccc1-c1cc(C(=O)N2CCN(C)CC2)c2cnn(C)c2n1	none (no result: KDM5B inh, SNCA viab count, SNCA expr inhib)
COc1ccc(Cl)cc1NC(=O)Cn1c(N2CCC(C)CC2)nc(C)cc1=O	KDM5B inh 28µM
CN1CCN(S(=O)(=O)c2cc(Br)cc(C(=O)O)c2)CC1	none
O=C(Nc1cc(F)ccc1Cl)c1cc2n(n1)CC(c1ccc(Br)cc1)OC2 (configuration not stated)	KDM5B inh 25µM, SNCA expr inhib inconclusive
CCc1nc2nccc(-c3ccc4c(c3)OCCCO4)n2n1	KDM5B inh 28µM
O=C(N[C@@H]1CN(c2ncccn2)C[C@H]1CO)c1cc2ccccc2[nH]1	KDM5B inh 14.1µM
CC(C)CCNC(=O)CN1C(=O)NC(c2ccccc2)(c2ccccc2)C1=O	none (no result: SNCA viab count, IP6K1 inh, SNCA expr inhib)
Cc1cn2nc(C(=O)NCCCc3ccccc3)cc2c(N2CCCC2)n1	KDM5B inh 25µM
Cc1c(C(=O)N(C)C)sc2c1c(=O)n(-c1ccccc1C(F)(F)F)c(=O)n2Cc1cccc(F)c1	none
COc1ccc2[nH]c3c(c2c1)CCNC31CCN(C2CCCC2)CC1	KDM5B inh 22µM, SNCA expr inhib inconclusive
COc1ccc(CN2CCNc3cnc(Nc4ccccc4)cc3C2)cn1	KDM5B inh 35µM
CCC[C@H]1CN(CCS(C)(=O)=O)C[C@@H]1NC(=O)c1n[nH]nc1C	none
COc1cc(F)cc(-c2cccc(CCOc3cnc4c(ccn4CC(=O)O)c3)c2)c1	KDM5B inh 32µM

Screening results as filed in PubChem BioAssay.
